This is an account of results in ChEMBL document CHEMBL4513216, “Probing the Open Global Health Chemical Diversity Library for Multistage-Active Starting Points for Next-Generation Antimalarials” (ACS Infect Dis, 2020).

In all, about 65,000 compounds went through this assay and about 2,100 (3.2%) showed an effect of 50% or more. The median lay at about -52%. This is one part of a sample in which strong results are shown more often than they occur.

The test system of the assay is Plasmodium falciparum. The assay can be described thus: Screen against P. falciparum Asexual Blood Stage (ABS), at 5uM. It is filed as functional, Dd2. As to conditions: tested at 5 uM.
Turning to `CN(CCO)c1nc(-c2ccccn2)nc2c1CCNC2`, the INHIBITION amounted to -79.2%.
As to `O=S(=O)(c1cccs1)N1CCCC2(COCCN(c3cccnc3)C2)C1` (centres undefined), the INHIBITION is recorded as -39.7%.
Regarding `OCCN1CCC2(CCc3cc(-c4ccoc4)ccc32)CC1`, the INHIBITION is listed as 61.2%.
The result for `CC(O)CNCc1ccccc1C(F)(F)F` (centres undefined) reads -46.2%.
Take `COc1cccc(CN2CCC3(CC2)CCN(c2ncc(C)cn2)C3)c1`: the INHIBITION is -73.3%.
For the molecule `Cc1cccc(C(C(=O)N(C)Cc2ccon2)N(C)C)c1` (centres undefined), the INHIBITION is -2.4%.
Turning to `Cc1ccsc1CNCCCOc1ccccn1`, the INHIBITION turned out to be 54.4%.
The result for `c1cnc(Nc2cc(CCC3CCNCC3)ccn2)cn1` reads -32%; that for `OC(CN1CCN(CCOCC(F)(F)F)CC1)c1ccccc1` (centres undefined), -64.4%.
Take `CC1(c2ccccc2)CCCN(Cc2cncn2C2CC2)C1` (centres undefined): the INHIBITION was determined as 67.2%.
Regarding `Cc1ccc(C(=O)N2CC[C@@H]3[C@H]2CCC(=O)N3CCN(C)C)cn1`, the INHIBITION is given as -2.53%.
The result for `O=C(c1ccncc1F)N1Cc2nc(CN3CCCCC3)oc2C1` reads -21.6%; that for `COCCCNS(=O)(=O)c1ccc(N2CCCCS2(=O)=O)cc1`, -76.7%; that for `NCC(=O)N1CCC(c2cccc(Oc3ccccc3)n2)CC1`, -20.5%.
The result for `O=S(=O)(C1CC1)N1CCC2(COCc3cnc(NCC4CC4)nc32)C1` (centres undefined) reads -35.7%; that for `Cc1cccc(-c2noc(CN3CCn4c(nnc4C4CC4)C3)n2)c1`, -35.8%; that for `Cc1cccc(CNCC2(O)CCCN(CC3CCCCC3)C2=O)n1` (centres undefined), -3.18%.
For the molecule `CN1CCCN(c2nc(C3CC3)ns2)CC1`, the INHIBITION is recorded as -0.753%.
To `COc1cc(CNc2cnn(C)c2)cc2c1OCCO2` belongs -181%; to `Cc1nc(C)n(CC2CCCN2Cc2nc(-c3cccs3)no2)n1` (centres undefined), 23.3%.
For `COCC(=O)N1CCCn2c(CN3CCCC3)nnc2C1`, the INHIBITION was -108%.
Regarding `CCOCC1CN(C2CCCC2)Cc2cnn(CC3CCOCC3)c21` (centres undefined), the INHIBITION came to -1.53%.
For `Cn1cc(C2CCCN2CCC(=O)N2CCc3sccc3C2)cn1` (centres undefined), the INHIBITION is listed as -37.7%.
Regarding `CCCc1ccc(C(=O)N2Cc3c(Cn4ccnc4)nn(C)c3C2)cc1`, the INHIBITION was -64.1%.
For the molecule `Cc1csc2c(N3CCC(NCCCc4cnn(C)c4)CC3)ncnc12`, the INHIBITION was -10.6%.
In the case of `Fc1ccc(CN2CCO[C@H]3[C@H](OCC4CCCC4)CC[C@@H]32)cc1`, the INHIBITION is -74.2%.
To `NC(=O)C1CCN(C(=O)NCc2cccnc2OCC(F)(F)F)C1` (centres undefined) belongs -75.2%; to `Cc1ccccc1C(C(=O)NCCSC(C)C)N(C)C` (centres undefined), 50.3%; to `Cc1nn(C)c2cn(C(C)C(=O)NCc3ccccn3)nc12` (centres undefined), -17.6%.
Turning to `Cc1ccc(-c2nc(CCNC(=O)NC3CCC(O)CC3)co2)cc1` (centres undefined), the INHIBITION worked out at -137%.
Turning to `CCC[C@H]1CN(S(=O)(=O)c2cc(C)ccc2F)C[C@@H]1N`, the INHIBITION is listed as 52.5%.
Regarding `CN1CCO[C@@H]2CN(S(=O)(=O)c3ccccc3F)CC[C@@H]2C1`, the INHIBITION amounted to 50.3%.
For the molecule `O=C(CCn1cccn1)NCCOc1ncc(Cl)cc1Cl`, the INHIBITION is 18.7%.
The result for `CN1CCOC(CNC(=O)COc2ccc(F)cc2F)C1` (centres undefined) reads -69.6%.
With `Cc1noc(C)c1CN1CCCC(CN(C(=O)OC(C)(C)C)C(C)C)C1` (centres undefined), the INHIBITION is 54.1%.
For `CC1CCCN(Cc2c(C3CC3)n(CC(=O)N(C)C)c3ncccc23)C1` (centres undefined), the INHIBITION was found to be -59.9%.
For the molecule `CN(Cc1ccccc1)CC1CC2(CO1)CN(Cc1nccs1)C2` (centres undefined), the INHIBITION is recorded as 6.81%.
With `Cc1cccc(N2CCOCC3(C2)CN(c2ccccc2)C(=O)CO3)n1` (centres undefined), the INHIBITION is -58.1%.
For the molecule `Cc1nc2ccn(C(C)C)c(=O)c2cc1C(=O)O`, the INHIBITION is -39.7%.
For the molecule `O=S(=O)(c1cccc(Cl)c1)N1CCCC(Cn2cncn2)C1` (centres undefined), the INHIBITION is recorded as -36.3%.
As to `c1ccc2c(c1)CN(c1ncnc3sc4c(c13)CCNC4)CCO2`, the INHIBITION was -26.7%.
In the case of `c1ccc(-c2nc(CN3CCCC3Cn3cncn3)co2)cc1` (centres undefined), the INHIBITION is listed as -69.1%.
To `CC(C#N)CSc1ccccc1NCC(=O)Nc1ccccc1` (centres undefined) belongs -67.8%.
Turning to `CN1C(=O)CCC12CCC(NCc1ccsc1)CC2` (centres undefined), the INHIBITION is -30.4%.
Take `CC(=O)c1cccc(NCC(=O)NC(N)=O)c1`: the INHIBITION was -105%.
Turning to `Cc1c(C)n(Cc2ccncc2)c2nc3c(c(N)c12)CCCCC3`, the INHIBITION was 21%.
The result for `COCCN1CCO[C@@H]2CN(C(=O)Cc3ccc(F)cc3)CC[C@@H]2C1` reads 12%; that for `CCC1=NN2C(=N)C(=Cc3cccn3-c3ccc(Br)cc3)C(=O)N=C2S1`, -87.5%; that for `CC(C)(CN1C[C@H](Nc2ncccn2)[C@@H](C2CC2)C1)N1CCOCC1`, 50.5%.
For the molecule `Clc1cccc(C(CNc2ncccn2)N2CCOCC2)c1` (centres undefined), the INHIBITION was -57%.
Consider `CN(C)CCN(Cc1ccc(Cl)cc1)C(=O)c1ccncc1`, for which the INHIBITION is 53.1%.
Turning to `Cc1ccc(CS(=O)(=O)NCc2ccco2)cc1`, the INHIBITION is -31.4%.
`O=c1cc(-c2cc(O)cc(CCC3CCCCN3)c2)cc[nH]1` (centres undefined): the INHIBITION was determined as 0.568%.
Consider `CC(O)CN1CCc2[nH]nc(C(c3ccccc3)c3ccccc3)c2C1` (centres undefined), for which the INHIBITION is on record as 42.3%.
